Assay outcomes deposited in PubChem BioAssay by National Center for Advancing Translational Sciences (NCATS).
The list is not random: actives were taken first. Their share in the collection is about 7.3%.
FMDV inh: foot and mouth disease virus antiviral activity | Potency, µM (doses to about 57.9 µM), for the others: top-dose activity change, negative = inhibition, hits mostly inhibitors | 410,000 tested, 1.2% active | FMDV antiviral cell-based qHTS; calls by dose curve; tested in HEK293T cells; further: read-out not given here; potency means the concentration at half of the fitted maximal effect; nearly all actives have a fitted effect of over 45% in size
VACV Venus inh: inhibitors of vaccinia virus (Venus reporter); Vaccinia virus Venus reporter expression, fluorescence; Potency, µM (highest dose often 36.5 µM), inactives show at the top dose activity change, negative = inhibition, usual class: inhibitors; 330,000 tested, 0.46% active; calls by dose curve; tested in A549 cells; further: potency means the concentration at half of the fitted maximal effect; nearly all actives have a fitted effect of over 30% in size
VACV mCherry inh: inhibitors of vaccinia virus infection (mCherry reporter signal); Vaccinia virus mCherry reporter infection, fluorescence; Potency, µM (doses to about 36.5 µM), without a hit: at the top dose activity change, negative = inhibition, actives largely listed as inhibitors; 310,000 tested, 0.63% active; AID 720579; calls by dose curve; tested in A549 cells; further: potency means the concentration at half of the fitted maximal effect; nearly all actives have a fitted effect of over 35% in size
HCMV antiviral: blocks human cytomegalovirus replication | HFF cells, HCMV-luciferase reporter, 72 h; stronger effect = lower value | activity change, negative = inhibition, % at 57.5 µM | 410,000 tested, 4.5% active; in the data active means activity change below about -60%; inconclusive means no clear call, values can overlap the other calls; inactive means above about -39%
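Luciferase read-out from HCMV-luciferase-infected HFFs (MOI 1 PFU/cell) 72 h post infection at 37C; compounds added after 16 h cell attachment; activity normalized between buffer-only basal and Salinomycin (10uM) inhibitor controls.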
HCV inhibitor: blocks hepatitis C virus; Potency, µM (titrated, usually from 41.8 µM), for inactives: at the highest dose activity change, negative = inhibition, hits mostly inhibitors; AID 651820; Huh7.5.1 HCVcc-Cre infection, luciferase reporter, 44 h; 340,000 tested, 3.4% active; active means well fitted inhibition curve with a large enough effect; inconclusive means small, poorly fitted or top-dose-only effect, or another doubt; inactive means no such curve, though single readings can be large or run the other way; further: potency means the concentration at half of the fitted maximal effect
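Whole-lifecycle infectious HCVcc-Cre system; cells 1,000/well, compound then virus (~0.5 moi) added 4 h after plating, 44 h culture. Luciferase read 15 sec following 15 min substrate incubation, room temp.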
* marks the source's active call; other numbers are inactive results; i = inactive; ? = inconclusive; nt = no result given; ! = not active in a repeat; [ ] = dose if it differs, or a comment. On the % scale 0 is the no-effect control and ±100 the full control effect.

SMILES	FMDV inh	VACV Venus inh	VACV mCherry inh	HCMV antiviral	HCV inhibitor
Cc1cc(Cl)ccc1NC(=O)CN1CCC(C(O)(c2ccccc2)c2ccccc2)CC1	-21%	-16%	-12%	-67*	?
CCNC(=O)C1(C)CCN(C(=O)c2cccc(C#N)c2)C1 (centres undefined)	-2%	-6%	7%	5	nt
COc1ccc(NC(=O)CN(C)C(=O)CSC(c2ccccc2)c2ccccc2)cc1	-22%	nt	nt	?	13µM*
COc1cccc(NC(=O)CCNS(=O)(=O)c2ccc3c(c2)CC(C)N3C(=O)C2CC2)c1 (centres undefined)	-1%	0%[7.34 µM]	i[7.34 µM]	-71*	3%
Cc1cnc(SCc2ccccn2)nc1C1CCCN(C(=O)c2cccc(-c3cccc(F)c3)c2)C1 (centres undefined)	?	?	10µM*	nt	nt
C=CCNc1ncnc2c1ncn2C1OC(CO)C(O)C1O (centres undefined)	-14%	?	?	-16	?
CCC1(O)CCCC2C3CCC4CC(=O)CCC4(C)C3C(=O)CC21C (centres undefined)	-20%	-7%	-16%	-11	25%
O=S(=O)(c1ccccc1)c1nc(-c2ccco2)oc1Nc1ccccc1	31%	-8%	-18%	-62*	-22%
COC(C(=O)Nc1ccc(F)cc1)c1ccccc1 (centres undefined)	19%	-10%	-15%	-13	2%
O=C1C(=C2SCCCS2)CC/C1=C\c1ccc(F)cc1	5µM*	-7%	-13%	-91*	0%
O=S(=O)(NCc1cccnc1)c1ccc2ccccc2c1	22%	7%	-5%	-63*	-28%
O=C(OCc1cccc(Cl)c1)c1cc([N+](=O)[O-])ccc1N1CCOCC1	?	?	?	0	10µM*
CCN(CC)C(=O)CSc1nc2cc3c(cc2c(=O)n1CCCCCC(=O)NCCc1ccc(OC)c(OC)c1)OCO3	3%	-14%	-18%	-83*	nt
CC(=O)c1c(C)[nH]c(C(=O)OCc2ccc(F)cc2Cl)c1C	-22%	-23%	-6%	-68*	?
CCC[C@H]1[C@@H](NC(=O)Nc2ccc(OC)cc2)CC[C@@]23CCCN2C(=O)CCC[C@@H]13	nt	nt	nt	-2	nt
O=[N+]([O-])c1ccc(N2CCN(c3ccccc3F)CC2)nc1	10%	4%	-12%	1	-5%
CCCCC(CC)CNC(=O)c1[nH]c(C)c(C(C)=O)c1C (centres undefined)	29%	nt	nt	-65*	-30%
Nc1cccc2c1Cc1cc([N+](=O)[O-])ccc1-2	55%	10%	-8%	-101*	-16%
OCCN=C1CCCc2c1[nH]c1ccc(Br)cc21	-18%	-21%	-17%[1.46 µM]	-13	5.6µM*
Cc1ccc(C(C(=O)NC2CCCCC2)N(C)Cc2ccccc2)cc1 (centres undefined)	7%	-10%	-15%	11	nt
COc1cc2c(cc1OC)CN(C(=O)c1ccncc1)CC2	-8%	nt	nt	-4	9%
CCCCCc1c2c(cc(O)c1C(=O)O)OC(=O)c1c(cc(OC)cc1C(=O)CCCC)O2	32µM*!	0%	i	nt	8%
COc1ccc(C(=O)N2CCC3(CCCN(Cc4cc(C(F)(F)F)cc(C(F)(F)F)c4)C3)CC2)cc1	-7%	nt	nt	nt	nt
CCOC(=O)C1CCN(C(=O)COc2ccc(Br)cc2)CC1	-13%	nt	nt	5	0%
CCN(CC)C(=O)c1cccc(-c2csc(C(C)(O)c3cccc(OC)c3)n2)c1 (centres undefined)	35µM*	-10%	i	-78*	nt
c1ccc(N2CCCCC2)c(Nc2nc3ccccc3n3cnnc23)c1	-27%	0%	?	?	6.3µM*
O=C(/C=C/c1ccccc1)CC(O)(c1ccccc1)C(F)(F)C(F)F (centres undefined)	nt	-21%	-5%	?	?
CCOC(=O)[C@]12Cc3c(cc(OC)c(OC)c3OC)[C@H]1N(C)C(=O)c1ccccc12	-24%	3%	8%	-39	nt
COc1cccc(N2CCN(C(=O)Cn3ncc4c3-c3ccccc3OC4)CC2)c1	-30%	-15%	-27%	-4	nt
